# According to PubChem BioAssay AID1851 (National Center for Advancing Translational Sciences (NCATS), 2009):
# Hit rate of the full screen: of about 16,000 compounds, about 4,000 (25%) were called active. Another 26% or so got no clear call; they are omitted. The call rests on the fitted dose curve; in most records, active means well fitted curve in the direction sought with a large enough effect; inconclusive means small, poorly fitted or top-dose-only effect, or effect the other way; inactive means no such curve, though single readings can be large or run the other way. Only a sample is shown.
# Target: Cytochrome P450 2C9 (Homo sapiens) (UniProt P11712)
# Test: Cytochrome panel assay with activity outcomes
# Conditions: recombinant CYP, pro-luciferin dealkylation, luminescence, p450-cyp2c9; series mostly up to 57.1 µM; activity, negative = inhibition: at the top concentration
# On the % scale 0 is the no-effect control and ±100 the full control effect.
# Sequence of Cytochrome P450 2C9 (Homo sapiens) (P11712 whole entry, looked up): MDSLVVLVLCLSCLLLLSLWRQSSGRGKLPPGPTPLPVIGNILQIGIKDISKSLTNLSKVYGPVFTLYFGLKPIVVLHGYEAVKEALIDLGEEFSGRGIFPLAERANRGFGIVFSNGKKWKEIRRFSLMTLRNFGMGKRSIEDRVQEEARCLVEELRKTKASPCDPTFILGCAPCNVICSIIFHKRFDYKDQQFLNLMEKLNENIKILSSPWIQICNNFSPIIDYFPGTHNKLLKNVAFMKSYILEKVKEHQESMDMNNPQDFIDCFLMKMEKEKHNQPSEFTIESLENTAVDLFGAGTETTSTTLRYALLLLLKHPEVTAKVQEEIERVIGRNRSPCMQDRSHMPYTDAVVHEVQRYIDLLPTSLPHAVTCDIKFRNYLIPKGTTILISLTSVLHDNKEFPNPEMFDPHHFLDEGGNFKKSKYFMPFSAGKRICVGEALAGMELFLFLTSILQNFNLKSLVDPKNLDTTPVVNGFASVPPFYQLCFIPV
Compound,"activity, negative = inhibition",AC50
CCN1CCN(S(=O)(=O)c2ccc(Cl)nc2)CC1,16% (inactive),–
COCC(=O)N1CCC2(CCCN(Cc3ccncc3)C2)CC1,–,5.01 µM (active)
O=C(O)Cc1ccc([N+](=O)[O-])cc1[N+](=O)[O-],11.5% [at 11.4 µM] (inactive),–
CC(=O)Nc1ccccc1C(=O)OCc1ccc(C(=O)c2ccccc2)cc1,–,3.55 µM (active)
C=CCN1C[C@H](C)N([C@H](c2ccc(C(=O)N(CC)CC)cc2)c2cccc(OC)c2)C[C@H]1C,-11.6% (inactive),–
N[C@H](CCCCCP(=O)(O)O)C(=O)O,inactive,–
CN(C)Cc1c[nH]c2ccccc12,8.53% [at 25.6 µM] (inactive),–
COc1ccc2c(c1)CCC1[C@@H]2CCC2(C)[C@@H](NCCCCCCN3C(=O)C=CC3=O)CC[C@@H]12 (some centres undefined),inactive,–
C=CCN1C[C@@H](C)N([C@H](c2ccc(C(=O)N(CC)CC)cc2)c2cccc(OC)c2)C[C@H]1C,-9.55% (inactive),–
O=C(Cc1ccc(Cl)c(Cl)c1)N1CCCC[C@H]1CN1CCCC1,-9.68% (inactive),–
CCCN(CCC)C(=O)Cc1c(-c2ccc(Cl)cc2)nc2c(Cl)cc(Cl)cn12,8.63% (inactive),–
CC[C@]1(OC(=O)CN)C(=O)OCc2c1cc1n(c2=O)Cc2cc3ccccc3nc2-1,6.92% [at 11.4 µM] (inactive),–
O=C(O)[C@H]1[C@H](C(=O)O)[C@H]2CC[C@@H]1O2,5.98% (inactive),–
CCN1CCC2(CC1)NC(CO)(CO)CO2,0.863% (inactive),–
CCCCn1c(O)c(C(CC)=NCc2ccc(F)cc2)c(=O)[nH]c1=O,–,3.55 µM (active)
CN(C)CCN(C)CCc1ccc(Cl)c(Cl)c1,-24.5% (inactive),–
O=C(Nc1ccc(Cl)cc1)Nc1nccs1,–,17.8 µM (active)
NNC(N)=O,21.6% (inactive),–
CC(C)COc1ccc(C2(C#N)CC[N+](C)(C)CC2)cc1,11.5% (inactive),–
CCCN1CC[C@@H]2c3cc(O)ccc3CC[C@H]21,inactive,–
COCCCn1c(N)c(C(=O)Nc2sc3c(c2C(=O)OC)CCCC3)c2nc3ccccc3nc21,–,2.24 µM (active)
N#C/C(=C\c1ccc(O)c(O)c1)C(N)=S,-22.3% (inactive),–
CC(C)C(=O)CP(=O)(O)O,13.2% [at 11.4 µM] (inactive),–
CC1=NN(c2ccccc2)C(=O)[C@@H]1N=Nc1ccc([As](=O)(O)O)c(O)c1,–,3.16 µM (active)
Nc1nc(N)c(N=Nc2ccc([As](=O)(O)O)cc2)c(=O)[nH]1,3.51% [at 11.4 µM] (inactive),–

Compound,"activity, negative = inhibition",AC50
C=C1C(O)(c2ccccc2)C2CC[N+]1(C)CC2 (centres undefined),35.1% (inactive),–
C[N+]1(C)CCO[C@](O)(c2ccc(-c3ccc([C@]4(O)C[N+](C)(C)CCO4)cc3)cc2)C1,10.5% [at 25.6 µM] (inactive),–
CN(C)CCC=C1c2ccccc2CCc2ccccc21,5.35% [at 25.6 µM] (inactive),–
C[C@](N)(CCP(=O)(O)O)C(=O)O,inactive,–
COC[C@H]1OC(=O)c2coc3c2[C@@]1(C)C1=C(C3=O)[C@H]2CCC(=O)[C@@]2(C)C[C@H]1OC(C)=O,7.54% (inactive),–
CCCc1nc2ccccc2c(=O)n1-c1ccc(OC)cc1,–,25.1 µM (active)
CNC[C@H](O)c1ccc(O)cc1,-2.51% [at 25.6 µM] (inactive),–
C[N+]1(C)CCc2cc3c(cc2[C@@H]1[C@@H]1OC(=O)c2c1ccc1c2OCO1)OCO3,17.7% (inactive),–
COc1cc2c(cc1O)[C@H]1Cc3ccc(OC)c(O)c3CN1CC2,-28.6% [at 25.6 µM] (inactive),–
Clc1cccc(N2CCNCC2)c1,8.01% (inactive),–
C/C=C1\C[N@@+]2(C)CC[C@@]34C(=C(C=O)[C@H]1C[C@H]32)Nc1ccccc14,-12% [at 25.6 µM] (inactive),–
[N-]=[N+]=CC(=O)CC[C@H](N)C(=O)O,26.7% [at 11.4 µM] (inactive),–
CC(=O)N1CCC2(CC1)CC(=O)c1cc(OCC(=O)N3CCN(C)CC3)ccc1O2,-11.2% (inactive),–
CCCN(CCC)C1Cc2cc(OC)c(OC)cc2C1,inactive,–
Nc1ccccc1O.O.O=C(O)[C@H]1[O][Sb][O][C@H]1C(=O)O,14.2% [at 11.4 µM] (inactive),–
O=[N+]([O-])c1cc(O)c(O)c([N+](=O)[O-])c1,–,0.794 µM (active)
C[C@H](N)[C@@H](O)c1ccccc1,inactive,–
N#CCCCC[N+]12CN3CN(CN(C3)C1)C2,6.4% [at 11.4 µM] (inactive),–
CC[C@H]1C(=O)OC[C@H]1Cc1cncn1C,-29.2% [at 11.4 µM] (inactive),–
C[C@H](c1ccccc1)N1CCN([C@@H](C)c2ccccc2)CC1,5.45% [at 11.4 µM] (inactive),–
Cc1ccc(NC(=[OH+])c2cc3ccccc3cc2O)c(C)c1.Cc1ccc(NC(=[OH+])c2cc3ccccc3cc2O)c(C)c1.[Ni],–,3.16 µM (active)
O=C(CCCN1CCC(n2c(=O)[nH]c3ccccc32)CC1)c1ccc(F)cc1,4.59% [at 25.6 µM] (inactive),–
Brc1c(NC2=NCCN2)ccc2nccnc12,-26.3% (inactive),–
N[C@@H](Cn1ccc(=O)n(Cc2ccc(C(=O)O)cc2)c1=O)C(=O)O,-13.2% (inactive),–
